Drawing on PubChem BioAssay (Tox21), this text covers Potency for 57 molecules.

Assay [1] is described as follows: cAMP Responsive Elements (CRE) small molecule antagonists, cell-based qHTS assay: qHTS cell viability counter screen (AID 2060913). Further: nearly all actives have a fitted effect of over 40% in size. The gist of the method: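 Cytotoxicity counter screen multiplexed with the CRE-bla antagonist read: HEK293T cells in DMEM with dialyzed FBS and 25 mM HEPES were treated 3 hrs under 0.25 uM final NKH477, then viability measured by CellTiter-Glo luminescence.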
On the technique in general: qHTS replaces the single test concentration by a dilution series.

Assay [2] is described as follows: cAMP Responsive Elements (CRE) small molecule agonists, cell-based qHTS assay: qHTS cell viability counter screen (AID 2060914). Further: nearly all actives have a fitted effect of over 50% in size. Further: potency means the concentration at half of the fitted maximal effect. In short, it runs like this: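 In the same wells as the reporter read, viability of CRE-bla HEK 293T cells was quantified by CellTiter-Glo luminescence after a 3 h compound exposure.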

Molecules are shown by their SMILES. Records with an inconclusive call do not appear. A call without a number means that no potency is given here. Values without a mark were called inactive. The source made the active and inactive calls. The call rests on the fitted dose curve; in most records, active means well fitted cell-killing curve with a large enough effect in the repeat runs; inconclusive means weak or mixed curves, or effect the other way; inactive means flat fitted curve, though single readings scatter.

For `CCCCCN(CCCCC)C(=O)C(CCC(=O)O)NC(=O)c1ccc(Cl)c(Cl)c1` (centres undefined), the Potency entry in assay [1] and in assay [2] was “inactive” each time.

In the case of `COc1cc(C)c(Cc2cnc(N)nc2N)cc1OC`, the Potency entry in assay [1] and in assay [2] was “inactive” in each case.

For `CCC=CC#N`, the Potency entry in assay [1] and in assay [2] was “inactive” throughout.

In the case of `CC1(C)C(O)C(C)(C)C1O` (centres undefined), the Potency result in assay [1] and in assay [2] was “inactive” in each case.

Consider `CCCCCCCCCCCCCCCC(=O)OC/C=C(C)/C=C/C=C(C)/C=C/C1=C(C)CCCC1(C)C`, for which the Potency entry in assay [1] and in assay [2] was “inactive” in each case.

As for `C=COCCCC`, the Potency entry in assay [1] and in assay [2] was “inactive” each time.

`C[C@]12C=CC(=O)C=C1[C@@H](F)C[C@@H]1[C@@H]2[C@@H](O)C[C@@]2(C)[C@H]1CC[C@]2(O)C(=O)CO`: the Potency result in assay [1] and in assay [2] was “inactive” throughout.

Consider `CCCC1CCC(=O)CC1`, for which the Potency entry in assay [1] and in assay [2] was “inactive” in each case.

`O=C(Cl)c1ccc([N+](=O)[O-])cc1`: the Potency entry in assay [1] and in assay [2] was “inactive” each time.

With `Nc1ccn([C@@H]2O[C@H](CO)[C@@H](O)[C@@H]2O)c(=O)n1`, the Potency result in assay [1] and in assay [2] was “inactive” each time.

As to `CCC1Nc2cc(Cl)c(S(N)(=O)=O)cc2S(=O)(=O)N1` (centres undefined), the Potency entry in assay [1] and in assay [2] was “inactive” throughout.

On to `OC1CCCC1`, for which the Potency result in assay [1] and in assay [2] was “inactive” each time.

As to `CC(C)CCCCCOC(=O)CCS`, the Potency result in assay [1] and in assay [2] was “inactive” each time.

Turning to `OCCNCc1ccccc1`, the Potency result in assay [1] and in assay [2] was “inactive” in each case.

With `CC1=CC(=O)CC(C)(C)C1=O`, the Potency result in assay [1] and in assay [2] was “inactive” throughout.

On to `CCCN(CCC)c1c([N+](=O)[O-])cc(C(F)(F)F)c(N)c1[N+](=O)[O-]`, for which the Potency entry in assay [1] was “inactive”. Further, the Potency in assay [2] was 60.9 µM (active).

For `Nc1ccn(C2CO[C@H](CO)O2)c(=O)n1` (some centres undefined), the Potency result in assay [1] and in assay [2] was “inactive” each time.

As for `Cc1ccc(C(=O)c2ccccc2)cc1`, the Potency result in assay [1] and in assay [2] was “inactive” each time.

`CC(=O)Nc1cc(S(=O)(=O)O)cc2cc(S(=O)(=O)O)c(N=Nc3ccccc3)c(O)c12`: the Potency result in assay [1] and in assay [2] was “inactive” each time.

On to `CC(C)C(=O)c1ccccc1`, for which the Potency entry in assay [1] and in assay [2] was “inactive” in each case.

Turning to `CC(C)C[C@H](NC(=O)CNC(=O)[C@H](Cc1ccc(O)cc1)NC(=O)[C@H](CO)NC(=O)[C@H](Cc1c[nH]c2ccccc12)NC(=O)[C@H](Cc1cnc[nH]1)NC(=O)[C@@H]1CCC(=O)N1)C(=O)N[C@@H](CCCN=C(N)N)C(=O)N1CCC[C@H]1C(=O)NCC(N)=O` (stereo in doubt), the Potency entry in assay [1] and in assay [2] was “inactive” in each case.

`CC/C=C\C/C=C\C/C=C\CCCCCCCC(=O)OC`: the Potency result in assay [1] and in assay [2] was “inactive” in each case.

With `CC[C@@H](N)CO`, the Potency entry in assay [1] and in assay [2] was “inactive” each time.

Take `O=C(OCC(O)CO)c1ccccc1Nc1ccnc2c(C(F)(F)F)cccc12` (centres undefined): the Potency entry in assay [1] and in assay [2] was “inactive” each time.

For the molecule `CCC(C)(CCC(C)C)C(=O)O` (centres undefined), the Potency entry in assay [1] and in assay [2] was “inactive” in each case.

On to `CC(C)(O)c1ccccc1`, for which the Potency result in assay [1] and in assay [2] was “inactive” each time.

With `COc1ccc(CCC(=O)c2c(O)cc(O[C@@H]3O[C@H](CO)[C@@H](O)[C@H](O)[C@H]3O[C@@H]3O[C@@H](C)[C@H](O)[C@@H](O)[C@H]3O)cc2O)cc1O`, the Potency result in assay [1] and in assay [2] was “inactive” in each case.

Regarding `CCCCCc1ccc(N)cc1`, the Potency entry in assay [1] and in assay [2] was “inactive” in each case.

Regarding `O=C(O)c1ccc(Cl)c(Cl)c1`, the Potency entry in assay [1] and in assay [2] was “inactive” each time.

Turning to `CCOCCOCCOCCO`, the Potency entry in assay [1] and in assay [2] was “inactive” throughout.

For `CC(C)Nc1nc(N)nc(Cl)n1`, the Potency entry in assay [1] and in assay [2] was “inactive” in each case.

`C1=COCCC1`: the Potency entry in assay [1] and in assay [2] was “inactive” throughout.

Turning to `CC1(C)O[C@H]2CC(=O)OC[C@]23[C@H]2CC[C@@]4(C)[C@H](c5ccoc5)OC(=O)[C@H]5O[C@]54[C@]2(C)C(=O)C[C@@H]13`, the Potency entry in assay [1] and in assay [2] was “inactive” in each case.

In the case of `NC(CCC(=O)O)C(=O)O` (centres undefined), the Potency entry in assay [1] and in assay [2] was “inactive” each time.

Regarding `O=C(O)c1ccco1`, the Potency entry in assay [1] and in assay [2] was “inactive” throughout.

Take `Nc1ccc2c(O)cc(S(=O)(=O)O)cc2c1`: the Potency entry in assay [1] and in assay [2] was “inactive” throughout.

For `CC(C)c1ccccc1O`, the Potency result in assay [1] and in assay [2] was “inactive” each time.

In the case of `CC(CO)Oc1ccccc1` (centres undefined), the Potency entry in assay [1] and in assay [2] was “inactive” each time.

Consider `Cc1cccc(C)c1OCC(=O)N[C@@H](Cc1ccccc1)[C@@H](O)C[C@H](Cc1ccccc1)NC(=O)[C@H](C(C)C)N1CCCNC1=O`, for which the Potency entry in assay [1] and in assay [2] was “inactive” in each case.

Take `C[C@H](CCC(=O)O)[C@H]1CC[C@H]2[C@@H]3[C@H](O)C[C@@H]4C[C@H](O)CC[C@]4(C)[C@H]3CC[C@]12C`: the Potency result in assay [1] and in assay [2] was “inactive” throughout.

As for `CCCCCCC/C=C/C=O`, the Potency result in assay [1] and in assay [2] was “inactive” in each case.

As to `OCC(CO)(CO)CO`, the Potency result in assay [1] and in assay [2] was “inactive” each time.

For `CCCCCCCCCOCC1CO1` (centres undefined), the Potency result in assay [1] and in assay [2] was “inactive” in each case.

As to `CC(C)CCCCCCCOC(=O)CCCCC(=O)OCCCCCCCC(C)C`, the Potency result in assay [1] and in assay [2] was “inactive” in each case.

As to `CCN(Cc1ccccc1)c1ccccc1`, the Potency entry in assay [1] and in assay [2] was “inactive” each time.

Regarding `CC[C@H](C)[C@@H](C(=O)O)n1sc2ccccc2c1=O`, the Potency entry in assay [1] and in assay [2] was “inactive” throughout.

With `CCCOC(C)=O`, the Potency entry in assay [1] and in assay [2] was “inactive” each time.

Regarding `Cc1ccc(C#N)cc1`, the Potency entry in assay [1] and in assay [2] was “inactive” throughout.

As for `Cc1ccc(N)c([N+](=O)[O-])c1`, the Potency result in assay [1] and in assay [2] was “inactive” each time.

Regarding `NCC1CCCC(CN)C1` (centres undefined), the Potency entry in assay [1] and in assay [2] was “inactive” each time.

Take `C[C@]12CC[C@@H]3c4ccc(O)cc4CC[C@H]3[C@@H]1C[C@@H](O)[C@@H]2O`: the Potency entry in assay [1] and in assay [2] was “inactive” in each case.

With `CCN(CC)CCOc1ccccc1C(=O)CCc1ccccc1`, the Potency result in assay [1] and in assay [2] was “inactive” throughout.

Take `C=C1C[C@H]2[C@@H]3C=C(C)C4=CC(=O)CC[C@]4(C)[C@H]3CC[C@]2(C)[C@@]1(OC(C)=O)C(C)=O`: the Potency result in assay [1] and in assay [2] was “inactive” in each case.

Take `c1cc(N(CC2CO2)CC2CO2)ccc1Cc1ccc(N(CC2CO2)CC2CO2)cc1` (centres undefined): the Potency result in assay [1] and in assay [2] was “inactive” each time.

Consider `CC[C@@]1(O)C(=O)OCc2c1cc1n(c2=O)Cc2cc3c(CN(C)C)c(O)ccc3nc2-1`, for which the Potency entry in assay [1] and in assay [2] was “inactive” in each case.

Regarding `CCCCC`, the Potency result in assay [1] and in assay [2] was “inactive” each time.

For `COc1ccc2[nH]c(S(=O)Cc3ncc(C)c(OC)c3C)nc2n1` (centres undefined), the Potency result in assay [1] and in assay [2] was “inactive” each time.
